The text below walks through data of PubChem BioAssay (NCI).

Common to all, as to experiment: NCI-60 one-dose screen, 48 h (100 = growth as untreated, 0 = no growth, -100 = all killed)
Holding throughout (conditions): 10 µM unless noted

Assay [1] has as its system HCT-15 colon.
The subject of assay [2] is HT29 colon.
The test system of assay [3] is SNB-75 CNS.
Assay [4] has as its system SNB-19 CNS.
For assay [5], the system named is U251 CNS.
For assay [6], the system named is PC-3 prostate.
For assay [7], the system named is SK-MEL-5 melanoma.
Assay [8] relates to UACC-62 melanoma.
Assay [9] deals with LOX IMVI melanoma.
The test system of assay [10] is SK-MEL-28 melanoma.

SMILES strings stand for the structures. About 83,000 compounds went through this panel and 20% of them were active in at least one assay; those are over-represented in the sample as a whole.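 The endpoint reported here, percent growth, reads 100 for growth as untreated, 0 for no net growth and -100 for all cells dead.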 Unmarked numbers belong to inactive results. Active and inactive are the calls of the source. The calls were made as follows: active = growth percent below 10; inactive = the rest.

As to `COc1ccc2c(c1)CC/C(=C\c1ccc(OCC(=O)Nc3nc4ccccc4s3)cc1)C2=O`, the growth in assay [1] is 102%; in [2], 103%; in assay [3], 95.2%; in assay [4], 100%; in [5] it was 81.4%; in assay [6], 74.1%. Moreover, the growth was 91.6% in [7], 86% in [8], -88.6% (active) in assay [9] and 112% in [10].
On to `CCOC(=O)c1sc(NC(=O)COc2ccc(/C=C3\CCc4cc(OC)ccc4C3=O)cc2)nc1C`, for which the growth is 102% in assay [1]; 85.8% in assay [2]; 105% in [3]; 96.1% in assay [4]; 91.2% in [5]; 79.5% in assay [6]. Further, the growth in [7] is 96.6%; in assay [8], 95.2%; in assay [9], -88.1% (active); in assay [10] it was 118%.
As for `NC(=O)c1cc(Cl)ccc1NC(=O)c1ccccc1-c1ccccc1`, the growth in [1] is 27.9%; in [2], 9.11% (active); in assay [3], -5.88% (active); in [4], 31.9%; in [5] it was 21.4%; in [6] it was 23.5%. Also, the growth was 26.4% in assay [7], 18.6% in [8], 28.9% in [9] and 41.5% in assay [10].
With `CCOC(=O)Nc1ccc2c3c(cccc13)-c1ccccc1-2`, the growth was 25.2% in [1]; 5.04% (active) in assay [2]; 6.18% (active) in [3]; 45.1% in assay [4]; 34.5% in [5]; 49.8% in assay [6]. Also, the growth was 33.6% in [7], 30.5% in assay [8], 30.5% in [9] and 46% in [10].
With `O=c1sc2ncnc3ncn1c32`, the growth in assay [1] is 78%; in [2], 56.2%; in [3] it was 46.1%; in assay [4] it was 97.4%; in [5] it was 87.4%; in assay [6], 75.8%. Besides, the growth is 89.3% in assay [7], 56.8% in assay [8], 12.7% in assay [9] and 99.6% in assay [10].
As for `NC(=O)c1cc(Br)cc(Br)c1NS(=O)(=O)c1ccccc1`, the growth was 100% in assay [1]; 110% in assay [2]; 68.2% in assay [3]; 105% in assay [4]; 108% in assay [5]; 89.2% in [6]. The growth was 98.2% in assay [7], 94.9% in assay [8], 99.4% in [9] and 110% in [10].
With `COc1cnc2c(c1)C(=O)c1c-2n(CCCN2CCC(O)CC2)c(=O)c2cc(F)ccc12`, the growth in [1] is 7.5% (active); in assay [2], -20.6% (active); in assay [3] it was -16.9% (active); in assay [4], 14%; in assay [5], -28.4% (active); in [6] it was 3.1% (active). Also, the growth in assay [7] is -98.9% (active); in assay [8], -40.8% (active); in assay [9] it was -70.3% (active); in assay [10] it was 13.2%.
`Cc1onc(-c2ccccc2Cl)c1C(=O)N[C@@H]1C(=O)N2[C@@H]1SC(C)(C)[C@@H]2C(=O)O`: the growth was 106% in assay [1]; 105% in assay [2]; 103% in assay [3]; 105% in assay [4]; 98.4% in assay [5]; 98.3% in [6]. Moreover, the growth in assay [7] is 101%; in assay [8], 99.5%; in assay [9], 99.9%; in [10] it was 117%.
With `COC(=O)[C@H](CCCCNC(=O)OCc1ccccc1)NC(=O)[C@@H](NC(=O)Nc1cc(C(F)(F)F)cc(C(F)(F)F)c1)C(C)C`, the growth in assay [1] was 13.4% [100 µM]; in assay [2] it was -60.8% [100 µM] (active); in [3], -88.7% [100 µM] (active); in assay [4] it was 28% [100 µM]; in [5], -88% [100 µM] (active); in assay [6], -83.9% [100 µM] (active). Also, the growth in assay [7] is -43.4% [100 µM] (active); in assay [8], -83.6% [100 µM] (active); in assay [9], -83.3% [100 µM] (active); in [10], -86.3% [100 µM] (active).
As for `O=C1N=C(N2CCOCC2)S/C1=C\c1cn(-c2ccccc2)nc1-c1ccccc1`, the growth was 89.4% in assay [1]; 80.5% in [2]; -30.2% (active) in [3]; 72.1% in [4]; 66.1% in [5]; 90.4% in assay [6]. Moreover, the growth in assay [7] is 66.4%; in [8] it was 77.8%; in assay [9] it was 76%; in assay [10], 72%.
With `CCOc1cc(CCNS(=O)(=O)c2ccc(C)cc2)c(C(C)=O)cc1OCC`, the growth in assay [1] is 83.3% [100 µM]; in assay [2] it was 79.7% [100 µM]; in assay [3], 93.3% [100 µM]; in assay [4], 87.3% [100 µM]; in assay [5], 86.4% [100 µM]; in assay [6], 33.5% [100 µM]. Further, the growth in assay [7] is 66.1% [100 µM]; in [8], 59% [100 µM]; in assay [9], 87.1% [100 µM]; in assay [10] it was 108% [100 µM].
Consider `COCCCNS(=O)(=O)c1ncnc2nc[nH]c12`, for which the growth is 124% in [1]; 125% in assay [2]; 116% in [3]; 122% in assay [4]; 124% in [5]; 106% in assay [6]. Further, the growth in assay [7] was 109%; in assay [8] it was 112%; in assay [9], 111%; in assay [10], 152%.
Consider `COc1cccc(N2CCN(CC(=O)N3CCN(c4nnc(-c5ccc(Cl)cc5)c(-c5ccc(Cl)cc5)n4)CC3)CC2)c1`, for which the growth was 49.5% in assay [1]; 51% in assay [2]; 76.3% in [3]; 77.1% in assay [4]; 65.7% in assay [5]; 15.8% in [6]. The growth in assay [7] was 48.4%; in assay [8], 70.4%; in [9], 65%; in assay [10] it was 88.7%.
`COC(=O)c1cc2oc(/C=N\NC(=O)c3cc4oc(C)c(C)c4[nH]3)cc2[nH]1`: the growth in assay [1] is 108%; in [2] it was 111%; in assay [3] it was 112%; in assay [4] it was 102%; in [5], 100%; in assay [6] it was 72%. In addition, the growth in assay [7] was 108%; in [8], 115%; in [9], 107%; in assay [10] it was 110%.
